SMILES strings stand for the structures. “And” between values parts separate entries of the source, which are not always exact repeats. Identical values can stand only once. The source made the active and inactive calls. Rule for the calls: active = hit-call score of the fitted dose curve at least 0.9, where 1 is the maximum; inactive = score below 0.9.

As a reminder, the AC50 is the concentration at which the activity in the assay is half-maximal.

The assay can be described thus: BSK_BT_PBMCCytotoxicity: PBMC Cytotoxicity Assessment in the BioMAP Diversity Plus: BT Assay (AID 2284225). The conditions noted are these: primary human B cells with PBMC. How it is done:
BSK_BT is a cell-based, multiplexed-readout assay that uses B cell and peripheral blood mononuclear cells, a human vascular primary cell co-culture, with measurements taken at 24 hours after chemical dosing in a microplate: 96-well plate.BSK_BT_PBMCCytotoxicity is an assay component measured in the BSK_BT assay. It measures dehydrogenase activity, a form of viability reporter, as detected with fluorescence intensity signals by Alamar Blue Reduction technology.Data from the assay component BSK_BT_PBMCCytotoxicity was analyzed at the endpoint, BSK_BT_PBMCCytotoxicity, in the positive analysis fitting direction relative to DMSO as the negative control and baseline of activity. Using a type of viability reporter, gain or loss-of-signal activity can be used to understand cellular changes in viability. To generalize the intended target to other relatable targets, this assay endpoint is annotated to the 'cell cycle' intended target family, where the subfamily is 'cytotoxicity'.
The levels of cell surface (or secreted, indicated by the prefix "s") biomarker endpoints were measured by ELISA. Overt cytotoxicity to cells in confluent adherent cultures (all systems other than the BT system) was assessed by measuring total protein levels using sulforhodamine B (SRB) staining in parallel cultures at the time of biomarker measurements, indicated as SRB endpoints. For proliferation assays for adherent cell types, individual cell types are cultured at sub-confluence and relative cell numbers quantified by SRB staining at time points optimized for each system (48 h: 3C and CASM3C systems; 72 h: BT and HDF3CGF systems; 96 h: SAg system). SRB was performed by staining cells with 0.1% SRB after fixation with 10% TCA and reading wells at 560 nm.Viability and proliferation of PBMC (T cells) was quantified by Alamar Blue reduction for the SAg and BT systems. For PBMC viability (referred to as PBMC Cytotoxicity within the assay endpoint names), cells were plated (75,000/well in a 96-well plate) and then chemical samples added for 1 h before addition of activators, SEB and TSST-1 (20 ng/mL final concentration each). Cells were incubated for 90 h. Then, Alamar Blue (20 uL/well) (Invitrogen, Cat DAL1100) was added for 6 h, and the plates were read with a fluorescence microplate reader at 546/580 nm (excitation/emission). For PBMC proliferation, cells were plated and activated as above but incubated for only 16 h prior to addition of Alamar Blue. Plates were read after 6 h.
Turning to `CCCCCCC=O`, the result was inactive.
In the case of `CC/C=C\C/C=C\C/C=C\CCCCCCCC(=O)OC`, the AC50 was 17.4 µM (active).
With `CC(C)[N+](C)(CCOC(=O)C1c2ccccc2Oc2ccccc21)C(C)C`, the outcome was inactive.
Still for that read-out and setting: the result for `O=C1CCCCCCCCCCC1` reads “inactive”.
As for `CC=C(C)C=CC=C(C)C`, the AC50 is 19.9 µM (active).
On to `CCOC(=O)C1=NOC(c2ccccc2)(c2ccccc2)C1`, for which the outcome was inactive.
For `C=CCCCCCCCCC=O`, the result was inactive.
With `C=CC(=O)OCC(C)OCC(C)OCC(C)OC(=O)C=C` (stereo not given), the AC50 was 13.1 µM (active).
For `C[N+](C)(C)CCCNS(=O)(=O)C(F)(F)C(F)(F)C(F)(F)C(F)(F)C(F)(F)C(F)(F)C(F)(F)C(F)(F)F`, the outcome was inactive.
Consider `COc1ccc(C(=O)/C(Br)=C\C(=O)O)cc1`, for which the AC50 was 27.6 µM (active) and 25.4 µM (active).
Take `C=CC(=O)OCCCCCCCC(C)C`: the result was inactive.
Still for that read-out and setting: next, `CC(Cl)COP(=O)(OCC(C)Cl)OCC(C)Cl` (stereo not given): “inactive”; `CCCCCCOC(=O)CCCCC(=O)OCCCCCC`: “inactive”; `CCOC(=O)/C=C\C(=O)OCC`: “inactive”.
The same measure, in the same setting: the result for `C=C(C)C(=O)OCCCCCCCCCCCC` reads “inactive”.
For the molecule `C=CC(=O)OCCCCCCOC(=O)C=C`, the AC50 was 14.3 µM (active).
Regarding `CC(C)c1cccc(C(C)C)c1N`, the result was inactive.
The same measure, in the same setting: the result for `CCNc1nc(NC(C)(C)C)nc(OC)n1` reads “inactive”; that for `CCOC(=O)C1=NN(c2ccc(Cl)cc2Cl)C(C)(C(=O)OCC)C1` (stereo not given), “inactive”; that for `COc1ccc(C(=O)c2ccccc2)c(O)c1`, “inactive”.
Same read-out and setting: the result for `CCCCC1C(=O)N(c2ccccc2)N(c2ccccc2)C1=O` reads “inactive”.
As for `O=C(Oc1ccccc1)c1ccccc1C(=O)Oc1ccccc1`, the concentration at half-maximal activity (AC50) is 20 µM (active).
Consider `CCCCCCCCCCCC(C)=O`, for which the result was inactive.
Consider `CC/C=C\CCOC(=O)c1ccccc1O`, for which the outcome was inactive.
For the molecule `C=CC(=O)NCOCCCC`, the outcome was inactive.
With `c1ccc2c(c1)[nH]c1ccccc12`, the result was inactive.
On the same count and under the same terms, next, `CCCCCCCO`: “inactive”; `CC1=CC=C(C(C)C)CC1`: “inactive”; `Oc1ccc(/C=C/c2cc(O)cc(O)c2)cc1`: “inactive”.
For the molecule `Nc1cccc(N)n1`, the outcome was inactive.
On the same count and under the same terms, the result for `C=CC(=O)NC(C)(C)C` reads “inactive”.
Still for that read-out and setting: next, `CCc1cccc(C)c1N(C(=O)CS(=O)(=O)O)C(C)COC` (stereo not given): “inactive”; `CC1(C)CC(O)CC(C)(C)N1[O]`: “inactive”; `CCC1(C)C(=O)N(Cl)C(=O)N1Cl` (stereo not given): “inactive”.
On the same count and under the same terms, the result for `COC(OC)(C(=O)c1ccccc1)c1ccccc1` reads “inactive”; that for `Clc1cc(Cl)c(Cl)c(Cl)c1Cl`, “inactive”.
With `Oc1c(Cl)cc(Cl)c(Cl)c1Cl`, the result was inactive.
Still for that read-out and setting: next, `CC=C(C)C(C)=O`: “inactive”.
As for `c1ccc2sc(SSN3CCOCC3)nc2c1`, the AC50 was 13.2 µM (active).
In the case of `CC(C)CCCCCOC(=O)CS`, the outcome was inactive.

(Values after PubChem BioAssay (EPA / NIEHS).)
